PubChem BioAssay (NCATS)
For some assays here: Results with a measured potency or affinity are listed apart. Activity calls are given as the source filed them.

Tests used:
[1] = Ebola virus entry assay, green fluorescence channel
[2] = Ebola virus entry assay, blue channel fluorescence
[3] = Ebola virus entry assay, green fluorescence channel; remark: listed apart in the source
[4] = Ebola virus entry assay, ratio channel readout
[5] = Ebola virus entry assay, ratio channel
[6] = Ebola virus entry assay, green channel fluorescence
[7] = Ebola virus entry assay, blue channel fluorescence; remark: listed apart in the source
[8] = Ebola virus entry assay, reporter ratio channel; AC50: Channel type: primary unless noted; outcome: Channel type: primary unless noted
[9] = Ebola virus entry assay, blue channel (ratio component)
[10] = Ebola virus entry reporter assay, green channel fluorescence
[11] = qHTS profiling of the MIPE4 collection as inhibitors of Plasmodium falciparum (3D7) proliferation (AID 743344);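 also: scaled between DMSO vehicle wells and 0.29 µM artemisinin as full inhibition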; conditions: P. falciparum 3D7 in erythrocytes, SYBR Green DNA fluorescence, 72 h; at 28.5 µM (top of the series) unless noted
Summary of the method: (§1)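 Parasite DNA was quantified by SYBR Green I fluorescence (ex 485, em 535 nm) after overnight lysis in saponin/Triton buffer at room temperature. Cultures at 0.3% parasitemia and 2.5% hematocrit were first exposed to compound for 72 h at 37 C; signals were normalised to artemisinin (0.29 uM) and vehicle wells.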

[12] = qHTS profiling of the MIPE4 collection as inhibitors of Plasmodium falciparum (DD2) proliferation (AID 743345); conditions: P. falciparum Dd2 in erythrocytes, SYBR Green DNA, 72 h; at 28.5 µM (top of the series) unless noted
Summary of the method: as §1

[13] = qHTS profiling of the MIPE4 collection as inhibitors of Plasmodium falciparum (DD2) proliferation (Rep 2) (AID 743346); conditions: P. falciparum Dd2 in erythrocytes, SYBR Green DNA, 72 h; at 28.5 µM (top of the series) unless noted
Summary of the method: as §1

[14] = qHTS profiling of the MIPE4 collection as inhibitors of Plasmodium falciparum (HB3) proliferation (AID 743347);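 also: plate controls were DMSO vehicle wells for no effect and artemisinin wells for full effect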; conditions: P. falciparum HB3 in erythrocytes, SYBR Green DNA, 72 h; at 28.5 µM (top of the series) unless noted
Summary of the method: as §1

[15] = Ebola virus entry assay, blue channel fluorescence; remark: listed apart in the source
For efficacy in this document: 0% is about no effect.

CN(N=O)C(=O)N[C@@H]1[C@@H](O)[C@H](O)[C@@H](CO)O[C@@H]1O
inactive: efficacy [1] -17.3% | outcome [2] | outcome [3] | outcome [4] | outcome [5] | outcome [6] | outcome [7] | outcome [8] | outcome [9] | outcome [10]

O=C(O)C1(C(=O)O)CCC1.[NH2-].[NH2-].[Pt+2]
inactive: efficacy [1] -21.2% | outcome [2] | outcome [3] | outcome [4] | outcome [6] | outcome [7] | outcome [8]

CN(C)C(=N)N=C(N)N
inactive: efficacy [1] -14% | outcome [2] | outcome [3] | outcome [4] | outcome [5] | outcome [6] | outcome [7] | outcome [8] | outcome [9]

Cc1ccnc2c1NC(=O)c1cccnc1N2C1CC1
358%: parasite growth, % of DMSO control [11]
112%: parasite growth remaining, % of DMSO control (lower = more inhibition) [12]
600%: growth, % of control [14]
83.7%: parasite growth, % of control (lower = inhibition) [13]
inactive: efficacy [1] 25.7% | outcome [2] | outcome [3] | outcome [4] | outcome [15] | outcome [6] | outcome [7] | outcome [8] | outcome [9]

CC(C)(C#N)c1cc(Cn2cncn2)cc(C(C)(C)C#N)c1
inactive: efficacy [1] 15% | outcome [2] | outcome [3] | outcome [4] | outcome [5] | outcome [6] | outcome [7] | outcome [8] | outcome [9] | outcome [10]

N[C@@H]1CONC1=O
inactive: efficacy [1] -13.4% | outcome [2] | outcome [3] | outcome [4] | outcome [6] | outcome [7] | outcome [8] | outcome [9]

CC(C)CC(N(C)C)C1(c2ccc(Cl)cc2)CCC1 (configuration not stated)
137%: parasite growth, % of control (lower = inhibition) [13]
90.3%: parasite growth, % of DMSO control [11]
99.9%: parasite growth remaining, % of DMSO control (lower = more inhibition) [12]
inactive: efficacy [1] -28.7% | outcome [2] | outcome [3] | outcome [4] | outcome [6] | outcome [7] | outcome [8] | outcome [9]
105%: growth, % of control [14]

C1N2CN3CN1CN(C2)C3
inactive: efficacy [1] 14.5% | outcome [2] | outcome [3] | outcome [4] | outcome [6] | outcome [7] | outcome [8] | outcome [9] | outcome [10]

O=C1CCc2ccc(OCCCCN3CCN(c4cccc(Cl)c4Cl)CC3)cc2N1
inactive: efficacy [1] -27% | outcome [2] | outcome [3] | outcome [4] | outcome [6] | outcome [8] | outcome [9]

NC(=O)OCC(COC(N)=O)c1ccccc1
inactive: efficacy [1] -25.6% | outcome [2] | outcome [3] | outcome [4] | outcome [6] | outcome [8] | outcome [9] | outcome [10]

C[C@]12CC[C@H]3[C@@H](CCC4=CC(=O)CC[C@@H]43)[C@@H]1CC[C@@H]2OC(=O)CCc1ccccc1
inactive: efficacy [1] -39.3% | outcome [2] | outcome [3] | outcome [4] | outcome [6] | outcome [8] | outcome [9] | outcome [10]

CC(C)(C)C(=O)OCOP(=O)(COCCn1cnc2c(N)ncnc21)OCOC(=O)C(C)(C)C
inactive: efficacy [1] -17.9% | outcome [2] | outcome [3] | outcome [4] | outcome [6] | outcome [7] | outcome [8] | outcome [9] | outcome [10]

Cc1cn[nH]c1
inactive: efficacy [1] -9.66% | outcome [2] | outcome [3] | outcome [4] | outcome [7] | outcome [8] | outcome [9] | outcome [10]

NCCCC(O)(P(=O)(O)O)P(=O)(O)O
inactive: efficacy [1] 11.2% | outcome [3] | outcome [4] | outcome [8] inactive [Channel type: confirmation] | outcome [9]
active: AC50 [2] 4.47 µM

CCCNC(=O)NS(=O)(=O)c1ccc(Cl)cc1
inactive: efficacy [1] -18.6% | outcome [2] | outcome [3] | outcome [4] | outcome [6] | outcome [7] | outcome [8] | outcome [9] | outcome [10]

COC(=O)[C@@H]1CC2=CC(=O)CC[C@]2(C)[C@@]23O[C@@H]2C[C@@]2(C)[C@@H](CC[C@@]24CCC(=O)O4)[C@H]13
inactive: efficacy [1] -15.8% | outcome [2] | outcome [3] | outcome [4] | outcome [6] | outcome [7] | outcome [8] | outcome [9] | outcome [10]

O=C(O)P(=O)(O)O
inactive: efficacy [1] -12.5% | outcome [2] | outcome [3] | outcome [4] | outcome [6] | outcome [7] | outcome [8] | outcome [9] | outcome [10]

O=C(O)c1cn(C2CC2)c2cc(N3CCNCC3)c(F)cc2c1=O
inactive: efficacy [1] -9.16% | outcome [2] | outcome [3] | outcome [4] | outcome [6] | outcome [7] | outcome [8] | outcome [9] | outcome [10]

CCCCS(=O)(=O)N[C@@H](Cc1ccc(OCCCCC2CCNCC2)cc1)C(=O)O
inactive: efficacy [1] 9.81% | outcome [2] | outcome [3] | outcome [4] | outcome [6] | outcome [7] | outcome [8] | outcome [9] | outcome [10]

C#CCN(C)[C@H](C)Cc1ccccc1
inactive: efficacy [1] 21.9% | outcome [2] | outcome [3] | outcome [4] | outcome [6] | outcome [7] | outcome [8] | outcome [9] | outcome [10]
124%: parasite growth, % of control (lower = inhibition) [13]
97.8%: parasite growth remaining, % of DMSO control (lower = more inhibition) [12]
95.7%: growth, % of control [14]
92.5%: parasite growth, % of DMSO control [11]
